In PubChem BioAssay (EPA / NIEHS) one finds outcome and AC50 data, which are given here for 4 molecules.

By AC50 is commonly meant the concentration giving half of the maximal activity seen.

Experiment [1] is described as follows: ATG_GRE_CIS: Attagene CIS-FACTORIAL HepG2 Assay for human Glucocorticoid Response Elements (GRE) (AID 2282947). To be noted: HepG2 GRE cis-reporter, Attagene multiplex mRNA; actives raise or lower the signal. The method, boiled down: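 Transiently transfected HepG2 cells carrying GRE cis-reporter units (endogenous TF activity) dosed 24 h; reporter mRNA quantified by RT-PCR, 6-FAM labelling, HpaI digestion and capillary electrophoresis. Bidirectional fit versus DMSO baseline.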

Experiment [2] can be described thus: ATG_ISRE_CIS: Attagene CIS-FACTORIAL HepG2 Assay for human Interferon Regulatory Factor 1 (IRF1) binding to an Interferon-Stimulated Response Element (ISRE) (AID 2282948). To be noted: HepG2 ISRE cis-reporter (Attagene), mRNA transcription readout; actives raise or lower the signal. The method in brief:
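HepG2 cells transiently transfected with multiplexed cis-promoter reporter units; after 24 h compound exposure, reporter mRNA quantified by RT-PCR, FAM labelling, HpaI digestion and capillary electrophoresis. Bidirectional fit versus DMSO baseline.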

Experiment [3] is described as follows: ATG_M_32_CIS: Attagene CIS-FACTORIAL HepG2 Assay for M32 Transcription Factor (Internal Marker) (AID 2282949).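 Also: background control marker of the multiplexed CIS panel rather than a real target.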 Conditions: HepG2 Attagene cis-factorial M32 reporter, mRNA; actives raise or lower the signal. The method in brief: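 Fluorescent capillary electrophoresis peaks of HpaI-digested, FAM-labelled RT-PCR reporter products give the signal. Source: transiently transfected human liver HepG2 cells, 24 h after chemical dosing; bidirectional fitting against DMSO.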

Experiment [4] in a line: ATG_M_06_CIS: Attagene CIS-FACTORIAL HepG2 Assay for M06 Transcription Factor (Internal Marker) (AID 2282950). To be noted: HepG2 Attagene CIS-FACTORIAL M06 internal marker reporter; actives raise or lower the signal. The method in brief: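 Cells (HepG2, transiently carrying cis-driven reporter units) receive chemical for 24 h before RNA isolation. Reporter cDNA is PCR-amplified, FAM-labelled by primer extension, HpaI-digested and sized on a capillary analyser.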

For experiment [5], the target named is Hepatocyte nuclear factor 6 (Homo sapiens) (UniProt Q9UBC0). Description: ATG_HNF6_CIS: Attagene CIS-FACTORIAL HepG2 Assay for human Hepatocyte Nuclear Factor 6 (HNF6) (AID 2282952). To be noted: HepG2 Attagene cis-factorial HNF6 reporter transcription; actives raise or lower the signal. The method, boiled down: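 Transiently transfected HepG2 cells expressing cis-regulated reporter transcription units were exposed to chemical for 24 h in a 24-well format. Reporter transcript abundance was determined by fluorescence capillary electrophoresis.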

Experiment [6] addresses Heat shock factor protein 1 (Homo sapiens) (UniProt Q00613). Description: ATG_HSE_CIS: Attagene CIS-FACTORIAL HepG2 Assay for human Heat Shock Transcription Factor 1 (HSE) (AID 2282953). To be noted: HepG2 HSE cis-reporter, Attagene RNA transcription; actives raise or lower the signal. The method in brief:
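Liver-derived HepG2 cells carry transiently introduced multiple reporter units governed by cis promoters. Reporter RNA measured 24 h post-dose through reverse transcription, PCR amplification, fluorescent labelling and capillary electrophoresis, normalised to DMSO.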

Experiment [7] is described as follows: ATG_MRE_CIS: Attagene CIS-FACTORIAL HepG2 Assay for human Metal Responsive Element (MRE) (AID 2282954). To be noted: HepG2 MRE cis-reporter transcription, Attagene multiplex; actives raise or lower the signal. The method, boiled down:
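HepG2 cells transiently transfected with cis-element-driven reporter units; mRNA measured 24 h after dosing. Reporter transcripts quantified by RT-PCR, FAM labelling, HpaI digestion and capillary electrophoresis; bidirectional fit versus DMSO.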

Experiment [8] in a line: ATG_PBREM_CIS: Attagene CIS-FACTORIAL HepG2 Assay for human Phenobarbital-responsive Enhancer Module (PBREM) (AID 2282955). To be noted: HepG2 PBREM cis-reporter, Attagene multiplexed transcription; actives raise or lower the signal. The method in brief: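 Endogenous transcription factors in human liver HepG2 cells drive a PBREM cis-element reporter, whose transcript level after 24 h treatment is quantified by RT-PCR with capillary electrophoresis; activity fitted in both directions against DMSO.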

Experiment [9] concerns the target Paired box protein Pax-6 (Homo sapiens) (UniProt P26367). Kind of experiment: ATG_Pax6_CIS: Attagene CIS-FACTORIAL HepG2 Assay for human Paired Box 6 (PAX6) (AID 2282956). To be noted: HepG2 CIS-FACTORIAL PAX6 reporter transcription, RNA readout; actives raise or lower the signal. The method in brief: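 HepG2 cells transiently transfected with multiplexed cis-promoter reporter units (endogenous TF activity) were dosed for 24 h. Reporter mRNA was quantified by RT-PCR, 6-FAM labeling, HpaI digestion and capillary electrophoresis; bidirectional fitting versus DMSO baseline.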

Experiment [10] in a line: ATG_PXRE_CIS: Attagene CIS-FACTORIAL HepG2 Assay for human Pregnane X Receptor Element (PXRE) (AID 2282957). To be noted: HepG2 Attagene CIS-FACTORIAL PXRE reporter, mRNA; actives raise or lower the signal. The method in brief:
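Cis-element reporter mRNA in human hepatoma HepG2 cells is measured 24 h post-dosing by RT-PCR, primer-extension labeling and capillary electrophoresis; gain or loss of signal is fitted relative to DMSO.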

The nature of experiment [11]: ATG_PPRE_CIS: Attagene CIS-FACTORIAL HepG2 Assay for human Peroxisome Proliferator-activated Response Element (PPRE) (AID 2282958). Conditions: HepG2 PPRE cis-element reporter, Attagene transcription factor profiling; actives raise or lower the signal. The method in brief: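 HepG2, transient MRTU transfection (cis promoter elements, endogenous TFs). 24 h dosing. RNA → oligo(dT) RT → PCR → 6-FAM primer extension → HpaI digest → CE. Bidirectional fit vs DMSO.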

The nature of experiment [12]: ATG_RORE_CIS: Attagene CIS-FACTORIAL HepG2 Assay for human RAR-related Orphan Receptor Element (RORE) (AID 2282959). To be noted: HepG2 Attagene cis-factorial RORE reporter, mRNA; actives raise or lower the signal. The method in brief:
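Transient MRTU transfection of human HepG2 liver cells (FuGene 6); 24 h compound exposure; TriZol RNA, oligo(dT) RT, PCR, FAM labeling, HpaI cut, CE fragment analysis. DMSO = negative control/baseline.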

The nature of experiment [13]: ATG_Sox_CIS: Attagene CIS-FACTORIAL HepG2 Assay for human SRY-box transcription factor (SOX) (AID 2282960). Conditions: HepG2 Attagene cis-factorial SOX reporter, mRNA; actives raise or lower the signal. The method in brief: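 Endogenous factor activity in human liver HepG2 cells carrying transfected cis-regulated reporter units. RNA taken 24 h post-dose, reverse-transcribed, PCR-amplified and sized by capillary electrophoresis. Gain or loss of signal fitted relative to DMSO.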

For experiment [14], the target named is Transcription factor Sp1 (Homo sapiens) (UniProt P08047). Kind of experiment: ATG_Sp1_CIS: Attagene CIS-FACTORIAL HepG2 Assay for human Specificity Protein 1 (Sp1) (AID 2282961). To be noted: HepG2 Sp1 cis-reporter transcription, actives raise or lower the signal. The method, boiled down: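 Transient MRTU-transfected HepG2, 24 h compound exposure. Total RNA → oligo(dT) RT → PCR of reporter → 6-FAM primer extension → HpaI digest → CE. Endpoint fitted both directions vs DMSO.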

Experiment [15] can be described thus: ATG_SREBP_CIS: Attagene CIS-FACTORIAL HepG2 Assay for human Sterol Regulatory Element Binding (SREBP) (AID 2282962). To be noted: HepG2 Attagene cis-factorial SREBP reporter, mRNA; actives raise or lower the signal. The method in brief: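 HepG2 cells transiently transfected with multiplexed cis-element reporter units report endogenous transcription factor activity. After 24 h of chemical exposure, reporter mRNA was quantified by RT-PCR, 6-FAM labelling, HpaI digestion and capillary electrophoresis; bidirectional fits used DMSO as baseline.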

The target of experiment [16] is Signal transducer and activator of transcription 3 (Homo sapiens) (UniProt P40763). Description: ATG_STAT3_CIS: Attagene CIS-FACTORIAL HepG2 Assay for human Signal Transducer and Activator of Transcription 3 (STAT3) (AID 2282963). Conditions: HepG2, Attagene cis-factorial STAT3 reporter transcription; actives raise or lower the signal. The method, boiled down:
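HepG2 cells transiently transfected with multiple cis-element-driven reporter units report endogenous transcription factor activity. After 24 h compound exposure, reporter mRNA is measured by RT-PCR, 6-FAM labelling, HpaI digestion and capillary electrophoresis. Fitted bidirectionally versus DMSO.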

Experiment [17] is described as follows: ATG_TA_CIS: Attagene CIS-FACTORIAL HepG2 Assay for human TA Basal Promoter (AID 2282964). Conditions: HepG2 Attagene CIS-factorial TA basal promoter reporter; actives raise or lower the signal. The method, boiled down:
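Background internal-marker endpoint from a 52-component HepG2 cis-reporter panel. Cells treated 24 h; reporter transcripts quantified via RT-PCR and CE fluorescence against DMSO baseline.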

Experiment [18] can be described thus: ATG_TCF_b_cat_CIS: Attagene CIS-FACTORIAL HepG2 Assay for human T-Cell-Factor with beta-catenin (TCF/b-cat) (AID 2282965). Conditions: HepG2 TCF/beta-catenin cis-reporter transcription, actives raise or lower the signal. The method, boiled down:
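HepG2, transient MRTU transfection, cis-element-driven reporters (endogenous TFs). 24 h compound exposure. Readout: reporter mRNA by RT-PCR + 6-FAM primer extension, HpaI digest, capillary electrophoresis. Gain/loss fit vs DMSO baseline.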

The target in experiment [19] is Hypoxia-inducible factor 1-alpha (Homo sapiens) (UniProt Q16665). Kind of experiment: ATG_HIF1a_CIS: Attagene CIS-FACTORIAL HepG2 Assay for human Hypoxia Inducible Factor 1 (HIF1A) (AID 2282951). To be noted: HepG2 Attagene cis-factorial HIF1a reporter transcription; actives raise or lower the signal. The method in brief: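 Transient MRTU transfection of human HepG2 liver cells, 24 h compound treatment, then total RNA isolation, oligo(dT) reverse transcription, PCR amplification, fluorescent labelling and capillary electrophoresis of reporter fragments. Gain or loss relative to DMSO.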

The source made the active and inactive calls. The calls were made as follows: active = hit-call score of the fitted dose curve at least 0.9, where 1 is the maximum; inactive = score below 0.9.

Sequence of Hepatocyte nuclear factor 6 (Homo sapiens) (Q9UBC0 whole entry, looked up): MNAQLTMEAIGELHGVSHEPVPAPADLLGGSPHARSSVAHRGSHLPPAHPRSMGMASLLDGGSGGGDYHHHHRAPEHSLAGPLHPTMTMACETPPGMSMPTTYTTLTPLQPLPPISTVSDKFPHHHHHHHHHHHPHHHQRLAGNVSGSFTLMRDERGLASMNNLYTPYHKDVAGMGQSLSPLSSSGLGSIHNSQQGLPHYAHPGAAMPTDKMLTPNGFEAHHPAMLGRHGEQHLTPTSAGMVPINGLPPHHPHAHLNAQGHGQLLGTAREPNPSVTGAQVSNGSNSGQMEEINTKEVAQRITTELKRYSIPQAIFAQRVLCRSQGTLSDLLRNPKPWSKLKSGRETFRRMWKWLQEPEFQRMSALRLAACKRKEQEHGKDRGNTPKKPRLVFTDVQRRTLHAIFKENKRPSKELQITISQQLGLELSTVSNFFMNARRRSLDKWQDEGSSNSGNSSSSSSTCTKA
Sequence of Heat shock factor protein 1 (Homo sapiens) (Q00613 whole entry, looked up): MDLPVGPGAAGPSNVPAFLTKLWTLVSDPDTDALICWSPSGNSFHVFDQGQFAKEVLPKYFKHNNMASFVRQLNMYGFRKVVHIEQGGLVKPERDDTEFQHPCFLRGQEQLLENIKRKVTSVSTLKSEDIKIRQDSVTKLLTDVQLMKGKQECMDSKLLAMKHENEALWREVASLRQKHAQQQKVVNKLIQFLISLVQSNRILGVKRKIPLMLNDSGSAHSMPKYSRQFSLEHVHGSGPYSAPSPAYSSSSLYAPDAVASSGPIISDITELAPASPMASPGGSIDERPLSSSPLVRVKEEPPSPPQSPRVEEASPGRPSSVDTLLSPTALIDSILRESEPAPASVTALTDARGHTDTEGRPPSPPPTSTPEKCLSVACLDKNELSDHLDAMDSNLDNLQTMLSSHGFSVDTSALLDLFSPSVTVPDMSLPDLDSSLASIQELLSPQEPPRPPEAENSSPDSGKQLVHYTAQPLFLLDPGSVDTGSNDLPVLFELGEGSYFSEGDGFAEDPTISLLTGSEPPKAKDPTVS
Sequence of Transcription factor Sp1 (Homo sapiens) (P08047 whole entry, looked up): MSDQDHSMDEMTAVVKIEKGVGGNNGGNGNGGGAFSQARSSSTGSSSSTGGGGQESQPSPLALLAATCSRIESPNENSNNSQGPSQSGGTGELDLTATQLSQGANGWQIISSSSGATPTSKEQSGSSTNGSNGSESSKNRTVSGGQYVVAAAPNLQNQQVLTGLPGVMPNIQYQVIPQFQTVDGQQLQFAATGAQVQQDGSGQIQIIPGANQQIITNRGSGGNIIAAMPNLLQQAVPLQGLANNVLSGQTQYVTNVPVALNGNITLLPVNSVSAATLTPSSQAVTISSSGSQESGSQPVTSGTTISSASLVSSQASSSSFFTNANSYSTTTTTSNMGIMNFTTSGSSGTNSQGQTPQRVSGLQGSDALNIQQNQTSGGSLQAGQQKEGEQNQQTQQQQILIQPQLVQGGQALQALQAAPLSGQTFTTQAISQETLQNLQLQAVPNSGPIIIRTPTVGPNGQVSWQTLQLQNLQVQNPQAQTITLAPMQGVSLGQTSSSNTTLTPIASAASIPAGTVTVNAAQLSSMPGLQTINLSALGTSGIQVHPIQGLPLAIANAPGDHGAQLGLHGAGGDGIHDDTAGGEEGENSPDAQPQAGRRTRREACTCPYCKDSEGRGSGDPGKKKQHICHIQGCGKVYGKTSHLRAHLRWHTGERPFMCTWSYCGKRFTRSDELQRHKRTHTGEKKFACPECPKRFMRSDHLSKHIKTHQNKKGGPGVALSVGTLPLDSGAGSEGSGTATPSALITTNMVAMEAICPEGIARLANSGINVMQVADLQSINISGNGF
Sequence of Signal transducer and activator of transcription 3 (Homo sapiens) (P40763 whole entry, looked up): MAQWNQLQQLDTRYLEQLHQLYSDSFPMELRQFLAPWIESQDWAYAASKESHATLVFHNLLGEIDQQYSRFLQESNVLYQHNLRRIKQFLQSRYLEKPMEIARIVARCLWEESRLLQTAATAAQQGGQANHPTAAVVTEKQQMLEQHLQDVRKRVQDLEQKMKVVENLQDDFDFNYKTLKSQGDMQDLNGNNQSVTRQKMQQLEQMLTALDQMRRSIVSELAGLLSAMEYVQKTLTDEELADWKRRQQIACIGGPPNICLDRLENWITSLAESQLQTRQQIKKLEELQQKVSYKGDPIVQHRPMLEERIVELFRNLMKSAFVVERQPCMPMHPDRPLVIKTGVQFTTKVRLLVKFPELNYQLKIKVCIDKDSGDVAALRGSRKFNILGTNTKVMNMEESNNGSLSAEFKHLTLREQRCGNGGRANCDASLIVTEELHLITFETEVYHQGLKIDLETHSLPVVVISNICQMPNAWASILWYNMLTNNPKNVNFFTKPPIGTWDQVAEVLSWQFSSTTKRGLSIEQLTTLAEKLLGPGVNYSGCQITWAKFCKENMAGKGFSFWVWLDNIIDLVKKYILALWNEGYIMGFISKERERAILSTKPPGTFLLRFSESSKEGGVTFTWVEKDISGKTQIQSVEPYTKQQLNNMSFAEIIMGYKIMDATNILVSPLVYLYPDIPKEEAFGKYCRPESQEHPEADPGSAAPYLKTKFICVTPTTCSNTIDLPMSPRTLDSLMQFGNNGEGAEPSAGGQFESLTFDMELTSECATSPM
Sequence of Paired box protein Pax-6 (Homo sapiens) (P26367 whole entry, looked up): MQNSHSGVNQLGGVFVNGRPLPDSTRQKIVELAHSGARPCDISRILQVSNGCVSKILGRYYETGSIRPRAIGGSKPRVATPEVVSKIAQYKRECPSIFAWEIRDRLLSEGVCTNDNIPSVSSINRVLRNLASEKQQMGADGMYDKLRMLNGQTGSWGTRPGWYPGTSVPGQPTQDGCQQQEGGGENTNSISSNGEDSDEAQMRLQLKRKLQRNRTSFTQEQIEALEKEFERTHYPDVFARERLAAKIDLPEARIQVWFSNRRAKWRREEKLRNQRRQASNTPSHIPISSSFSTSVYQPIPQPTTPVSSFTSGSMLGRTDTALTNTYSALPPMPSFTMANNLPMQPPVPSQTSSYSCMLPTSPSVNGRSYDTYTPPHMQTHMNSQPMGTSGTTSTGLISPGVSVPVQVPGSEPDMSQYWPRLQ
Sequence of Hypoxia-inducible factor 1-alpha (Homo sapiens) (Q16665 whole entry, looked up, the tested form may be a part): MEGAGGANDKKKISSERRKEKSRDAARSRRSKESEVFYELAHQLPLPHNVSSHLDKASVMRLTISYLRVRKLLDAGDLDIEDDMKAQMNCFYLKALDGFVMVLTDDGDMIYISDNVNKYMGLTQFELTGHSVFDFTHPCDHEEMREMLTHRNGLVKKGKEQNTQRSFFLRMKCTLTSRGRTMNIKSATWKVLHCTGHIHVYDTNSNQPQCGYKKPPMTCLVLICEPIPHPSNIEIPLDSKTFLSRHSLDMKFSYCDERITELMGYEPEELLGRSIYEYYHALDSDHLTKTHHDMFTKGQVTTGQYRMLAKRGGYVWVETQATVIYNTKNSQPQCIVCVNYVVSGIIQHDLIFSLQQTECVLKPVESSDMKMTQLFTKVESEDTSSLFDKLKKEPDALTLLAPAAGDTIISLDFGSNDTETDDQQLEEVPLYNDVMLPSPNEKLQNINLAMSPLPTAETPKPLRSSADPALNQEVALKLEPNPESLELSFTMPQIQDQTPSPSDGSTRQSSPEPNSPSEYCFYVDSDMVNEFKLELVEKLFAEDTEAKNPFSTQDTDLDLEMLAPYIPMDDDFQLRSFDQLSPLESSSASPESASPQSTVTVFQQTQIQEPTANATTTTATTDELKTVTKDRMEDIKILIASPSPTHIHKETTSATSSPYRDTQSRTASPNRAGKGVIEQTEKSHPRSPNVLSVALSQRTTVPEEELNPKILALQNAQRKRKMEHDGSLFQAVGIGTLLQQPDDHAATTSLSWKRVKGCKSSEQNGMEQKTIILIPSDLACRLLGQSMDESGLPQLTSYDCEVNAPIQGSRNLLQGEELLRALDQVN

Consider `CC(C)(C)c1ccc(N)cc1`, for which the molecule was classed as inactive in experiment [1], in experiment [2], in experiment [3], in experiment [4], in [5] and in [6]. The call in experiment [7], in [8], in experiment [9], in experiment [11], in experiment [12] and in experiment [13] was inactive. In addition, the molecule was called inactive in experiment [14], in [15], in experiment [16], in [17] and in [18]. Also, the AC50 in [10] was 24.2 µM (active).

For the molecule `c1cc(C(c2ccc(OCC3CO3)cc2)C(c2ccc(OCC3CO3)cc2)c2ccc(OCC3CO3)cc2)ccc1OCC1CO1` (stereo not drawn), the outcome in experiment [1], in experiment [3], in [4], in experiment [5], in experiment [13] and in experiment [15] was inactive. Besides, the molecule was classed as inactive in [16]. The AC50 in experiment [2] was 63.3 µM (active); in experiment [6], 56.5 µM (active); in experiment [7] it was 50.2 µM (active); in experiment [9], 34.4 µM (active); in [10], 7.01 µM (active); in experiment [14] it was 31.8 µM (active). Besides, the AC50 in [17] was 72.2 µM (active).

For `CCCCCCCCCCCSCC(=O)O`, the result in experiment [1], in experiment [3], in experiment [4], in [10], in experiment [13] and in experiment [16] was inactive. Also, the outcome in experiment [18] was inactive. Also, the AC50 was 124 µM (active) in [19]; 100 µM (active) in [5]; 159 µM (active) in experiment [6]; 106 µM (active) in [7]; 100 µM (active) in [9]; 5.09 µM (active) in [11]. Besides, the concentration at half-maximal activity (AC50) in [12] was 51.6 µM (active); in [14], 151 µM (active); in experiment [15], 25.1 µM (active).

With `CCOC(=O)N1CCC(=C2c3ccc(Cl)cc3CCc3cccnc32)CC1`, the molecule was called inactive in experiment [1], in experiment [3], in experiment [5], in [6], in experiment [13] and in experiment [14]. For the same molecule, the outcome in experiment [15] and in experiment [16] was inactive. Moreover, the AC50 in [2] is 7.19 µM (active); in experiment [19], 7.91 µM (active); in [7], 10.7 µM (active); in experiment [8], 0.933 µM (active); in [9], 7.79 µM (active); in experiment [17] it was 7.49 µM (active). The AC50 in experiment [18] was 8.07 µM (active).
